For some assays here: Potency and affinity values are given separately.
What was measured:
Set-up in all cases: scale not given: direction of the effect not stated beside the values
[1] = biological target: Protein translocase subunit SecA (Escherichia coli (strain K12)) (UniProt P10408); assay: Assay to Identify E. coli SecA ATPase Inhibitors; format: functional; conditions: 30 µM
[2] = biological target: T1, Ubiquitin-activating enzyme e1, putative (Leishmania donovani (strain BPK282A1)) (UniProt E9BSI1); assay: Leishmania donovani Ubiquitin Activating Enzyme (LdE1); format: functional; conditions: 30 µM
T1 sequence (whole entry): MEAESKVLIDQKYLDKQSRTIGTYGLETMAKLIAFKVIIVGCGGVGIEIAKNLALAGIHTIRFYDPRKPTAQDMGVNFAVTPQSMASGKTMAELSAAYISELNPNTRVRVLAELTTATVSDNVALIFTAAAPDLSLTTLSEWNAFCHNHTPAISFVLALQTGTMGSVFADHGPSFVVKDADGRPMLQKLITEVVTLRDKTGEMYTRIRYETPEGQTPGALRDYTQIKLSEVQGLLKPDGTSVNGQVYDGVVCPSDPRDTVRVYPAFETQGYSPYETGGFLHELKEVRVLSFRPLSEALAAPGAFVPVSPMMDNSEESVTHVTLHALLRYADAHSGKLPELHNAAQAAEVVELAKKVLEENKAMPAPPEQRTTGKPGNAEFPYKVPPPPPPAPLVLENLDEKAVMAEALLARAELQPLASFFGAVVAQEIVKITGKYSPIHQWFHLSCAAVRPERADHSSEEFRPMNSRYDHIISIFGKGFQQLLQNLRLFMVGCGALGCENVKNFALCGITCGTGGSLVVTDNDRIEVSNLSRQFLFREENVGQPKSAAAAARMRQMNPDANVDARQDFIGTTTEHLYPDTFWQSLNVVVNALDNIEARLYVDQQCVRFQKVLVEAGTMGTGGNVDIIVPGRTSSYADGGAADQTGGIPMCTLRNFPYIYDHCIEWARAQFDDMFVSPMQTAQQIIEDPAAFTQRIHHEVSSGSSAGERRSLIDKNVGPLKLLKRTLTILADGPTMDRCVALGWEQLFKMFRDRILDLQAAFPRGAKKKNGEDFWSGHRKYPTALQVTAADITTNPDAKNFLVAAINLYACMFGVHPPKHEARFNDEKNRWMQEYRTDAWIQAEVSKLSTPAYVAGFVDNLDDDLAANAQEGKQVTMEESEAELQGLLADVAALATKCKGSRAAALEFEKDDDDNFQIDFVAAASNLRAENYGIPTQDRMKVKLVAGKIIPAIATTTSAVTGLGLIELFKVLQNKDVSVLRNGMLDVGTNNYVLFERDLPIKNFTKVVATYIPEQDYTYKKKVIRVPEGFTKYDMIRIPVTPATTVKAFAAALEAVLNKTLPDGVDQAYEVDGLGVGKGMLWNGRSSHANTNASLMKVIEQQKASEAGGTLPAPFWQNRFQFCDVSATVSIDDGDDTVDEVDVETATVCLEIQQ

[3] = biological target: AMP-activated protein kinase, AMPK (Homo sapiens) (UniProt P54646+O43741+P54619+Q9UGJ0+Q9Y478+Q13131+Q9UGI9); assay: AMP-dependent Kinase enzyme assay. An in vitro enzyme assay that detects ADP turnover that is directly proportional to AMPK activity. This uses naive AMPK that is activated during the assay with MK-8722; format: functional; conditions: 30 µM
[4] = biological target: Sialic acid-binding Ig-like lectin 9 (Homo sapiens) (UniProt Q9Y336); assay: Hs-Siglec9 ALPHAscreen SOP 20170721; conditions: 10 µM
Trypanosoma cruzi = assay: Trypanosoma cruzi phosphomannomutase and mannose-1-phosphate guanylyltransferase assay; format: functional; conditions: 10 µM
[5] = biological target: T2, Arginase-2, mitochondrial (Homo sapiens) (UniProt P78540); assay: in vitro enzyme assay to detect the production of urea directly proportional to the activity of Arginase II; format: functional; conditions: 33.3 µM; also: in the data most compounds retested in dose-response had high values
T2 sequence (whole entry): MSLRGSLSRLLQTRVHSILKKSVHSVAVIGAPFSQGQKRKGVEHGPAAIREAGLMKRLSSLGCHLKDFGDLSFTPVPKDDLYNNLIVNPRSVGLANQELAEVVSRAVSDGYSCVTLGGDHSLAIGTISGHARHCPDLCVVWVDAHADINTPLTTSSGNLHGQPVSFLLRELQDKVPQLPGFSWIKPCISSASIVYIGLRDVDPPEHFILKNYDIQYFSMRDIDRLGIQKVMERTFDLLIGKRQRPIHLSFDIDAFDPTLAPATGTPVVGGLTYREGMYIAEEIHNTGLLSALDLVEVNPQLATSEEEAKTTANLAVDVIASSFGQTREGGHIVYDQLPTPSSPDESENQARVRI

[6] = biological target: T3, Proteasome subunit beta (Trypanosoma cruzi) (UniProt O96673); assay: Trypanosoma cruzi proteasome chymotrypsin-like activity (TcProtChymo) assay.; also: in the data most compounds retested in dose-response had high values; format: functional; conditions: 9.37 µM
T3 sequence (whole entry): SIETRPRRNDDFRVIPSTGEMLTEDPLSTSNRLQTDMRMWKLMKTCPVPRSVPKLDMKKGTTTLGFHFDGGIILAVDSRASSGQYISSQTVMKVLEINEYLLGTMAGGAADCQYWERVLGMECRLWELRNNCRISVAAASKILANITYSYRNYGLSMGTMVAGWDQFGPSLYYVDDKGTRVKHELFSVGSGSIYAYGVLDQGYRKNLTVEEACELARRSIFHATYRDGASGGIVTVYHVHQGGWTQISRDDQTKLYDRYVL

Homo sapiens = species on record: Homo sapiens; assay: To identify inhibition of the IFN signalling (Jak-Stat) pathway via expression of an eGFP reporter gene under the control of an IFN-stimulated response element (ISRE) containing MxA promoter.; format: functional; conditions: 30 µM
[7] = biological target: T4, Tyrosyl-tRNA synthetase, putative (Trypanosoma cruzi (strain CL Brener)) (UniProt Q4DSP6); assay: Trypanosoma cruzi tyrosyl tRNA synthetase (TcYRS) _High Tyrosine SOP; format: functional; conditions: 30 µM; also: in the data most compounds retested in dose-response had high values
T4 sequence (whole entry): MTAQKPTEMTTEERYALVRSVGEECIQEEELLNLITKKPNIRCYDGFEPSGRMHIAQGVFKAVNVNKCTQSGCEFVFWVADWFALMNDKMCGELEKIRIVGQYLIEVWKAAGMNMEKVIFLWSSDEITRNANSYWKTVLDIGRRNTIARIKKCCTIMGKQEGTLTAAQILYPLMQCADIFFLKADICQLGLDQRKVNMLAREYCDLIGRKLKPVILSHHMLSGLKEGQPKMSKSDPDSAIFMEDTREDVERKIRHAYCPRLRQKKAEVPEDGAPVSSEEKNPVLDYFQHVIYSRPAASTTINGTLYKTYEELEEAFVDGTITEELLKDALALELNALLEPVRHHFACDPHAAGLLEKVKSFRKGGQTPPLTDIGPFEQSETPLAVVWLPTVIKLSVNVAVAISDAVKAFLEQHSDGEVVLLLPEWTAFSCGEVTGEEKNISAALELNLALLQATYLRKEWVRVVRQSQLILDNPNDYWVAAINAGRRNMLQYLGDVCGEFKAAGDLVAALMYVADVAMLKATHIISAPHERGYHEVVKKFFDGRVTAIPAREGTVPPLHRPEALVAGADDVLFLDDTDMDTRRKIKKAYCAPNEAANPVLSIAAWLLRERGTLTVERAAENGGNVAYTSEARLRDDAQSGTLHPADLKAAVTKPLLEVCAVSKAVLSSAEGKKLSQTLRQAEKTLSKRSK

[8] = biological target: T4, Tyrosyl-tRNA synthetase, putative (Trypanosoma cruzi (strain CL Brener)); assay: Trypanosoma cruzi tyrosyl tRNA synthetase (TcYRS) SOP; format: functional; conditions: 30 µM
[9] = biological target: Chromo domain-containing protein 1 (Saccharomyces cerevisiae (strain ATCC 204508 / S288c) (Baker's yeast)) (UniProt P32657); assay: ScCHD-1 Enzyme Inhibition Assay; format: functional; conditions: 30 µM; also: in the data most compounds retested in dose-response had high values
Chromo domain-containing protein 1 (Saccharomyces cerevisiae (strain ATCC 204508 / S288c) (Baker's yeast)), sequence (P32657 whole entry, the tested form may be a part): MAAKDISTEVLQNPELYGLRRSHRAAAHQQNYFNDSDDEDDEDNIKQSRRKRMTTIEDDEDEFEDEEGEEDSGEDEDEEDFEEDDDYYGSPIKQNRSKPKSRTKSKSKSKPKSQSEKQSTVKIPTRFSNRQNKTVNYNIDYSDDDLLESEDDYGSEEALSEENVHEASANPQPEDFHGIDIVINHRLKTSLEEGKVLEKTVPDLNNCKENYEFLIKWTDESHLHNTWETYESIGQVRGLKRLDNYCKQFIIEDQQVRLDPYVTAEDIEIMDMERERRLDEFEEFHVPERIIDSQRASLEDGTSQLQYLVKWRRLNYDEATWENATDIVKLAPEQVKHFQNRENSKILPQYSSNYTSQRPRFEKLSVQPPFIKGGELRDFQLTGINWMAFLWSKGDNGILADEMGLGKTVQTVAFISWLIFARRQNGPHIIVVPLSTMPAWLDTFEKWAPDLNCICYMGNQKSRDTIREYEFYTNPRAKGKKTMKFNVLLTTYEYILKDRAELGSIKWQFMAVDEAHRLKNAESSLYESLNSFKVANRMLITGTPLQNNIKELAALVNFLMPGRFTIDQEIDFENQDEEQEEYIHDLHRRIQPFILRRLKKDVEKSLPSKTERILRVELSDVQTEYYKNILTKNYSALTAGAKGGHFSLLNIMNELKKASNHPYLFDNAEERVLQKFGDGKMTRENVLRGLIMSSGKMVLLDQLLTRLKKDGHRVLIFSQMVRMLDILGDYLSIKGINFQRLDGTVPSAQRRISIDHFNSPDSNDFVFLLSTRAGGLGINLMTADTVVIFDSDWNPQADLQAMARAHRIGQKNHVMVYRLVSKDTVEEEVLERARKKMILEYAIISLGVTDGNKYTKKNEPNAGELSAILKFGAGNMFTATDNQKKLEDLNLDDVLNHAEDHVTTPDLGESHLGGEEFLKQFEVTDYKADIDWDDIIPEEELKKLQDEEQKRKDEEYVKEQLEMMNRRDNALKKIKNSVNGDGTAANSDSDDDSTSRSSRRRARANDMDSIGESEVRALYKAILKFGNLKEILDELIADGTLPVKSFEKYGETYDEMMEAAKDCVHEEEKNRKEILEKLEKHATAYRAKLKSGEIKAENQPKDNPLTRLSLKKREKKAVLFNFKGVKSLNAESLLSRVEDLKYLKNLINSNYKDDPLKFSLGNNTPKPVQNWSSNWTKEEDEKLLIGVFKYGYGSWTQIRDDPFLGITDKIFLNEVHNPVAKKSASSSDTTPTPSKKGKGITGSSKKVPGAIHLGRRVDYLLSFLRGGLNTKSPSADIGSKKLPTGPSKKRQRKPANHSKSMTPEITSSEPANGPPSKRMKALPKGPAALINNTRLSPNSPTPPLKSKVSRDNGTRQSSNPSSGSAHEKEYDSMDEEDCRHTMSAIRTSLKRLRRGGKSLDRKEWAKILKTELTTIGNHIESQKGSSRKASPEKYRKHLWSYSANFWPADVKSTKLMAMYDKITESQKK

Protein translocase subunit SecA (Escherichia coli (strain K12)), sequence (P10408 whole entry): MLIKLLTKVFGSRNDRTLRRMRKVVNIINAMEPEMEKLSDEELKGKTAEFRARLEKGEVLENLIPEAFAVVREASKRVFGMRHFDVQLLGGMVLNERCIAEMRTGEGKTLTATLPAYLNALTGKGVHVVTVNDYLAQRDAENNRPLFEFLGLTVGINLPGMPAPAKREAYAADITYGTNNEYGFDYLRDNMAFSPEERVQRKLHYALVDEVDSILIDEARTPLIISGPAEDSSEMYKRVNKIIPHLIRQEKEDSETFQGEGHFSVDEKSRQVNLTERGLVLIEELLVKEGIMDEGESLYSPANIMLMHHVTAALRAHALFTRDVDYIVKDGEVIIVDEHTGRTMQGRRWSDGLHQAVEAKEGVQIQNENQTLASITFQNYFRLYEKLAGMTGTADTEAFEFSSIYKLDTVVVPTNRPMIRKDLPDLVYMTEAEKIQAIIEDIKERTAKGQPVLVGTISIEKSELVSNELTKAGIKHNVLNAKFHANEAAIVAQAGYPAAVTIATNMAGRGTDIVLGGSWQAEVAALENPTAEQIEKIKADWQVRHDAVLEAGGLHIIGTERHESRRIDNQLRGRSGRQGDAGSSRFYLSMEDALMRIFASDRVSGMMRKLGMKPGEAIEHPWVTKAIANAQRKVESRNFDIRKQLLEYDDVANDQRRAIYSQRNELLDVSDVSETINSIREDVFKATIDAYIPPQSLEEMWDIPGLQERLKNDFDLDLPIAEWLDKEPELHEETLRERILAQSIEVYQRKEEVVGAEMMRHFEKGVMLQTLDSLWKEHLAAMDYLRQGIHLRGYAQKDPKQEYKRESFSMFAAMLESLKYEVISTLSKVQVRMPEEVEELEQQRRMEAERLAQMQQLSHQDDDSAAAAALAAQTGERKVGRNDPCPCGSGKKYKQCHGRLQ
Sialic acid-binding Ig-like lectin 9 (Homo sapiens), sequence (Q9Y336 whole entry): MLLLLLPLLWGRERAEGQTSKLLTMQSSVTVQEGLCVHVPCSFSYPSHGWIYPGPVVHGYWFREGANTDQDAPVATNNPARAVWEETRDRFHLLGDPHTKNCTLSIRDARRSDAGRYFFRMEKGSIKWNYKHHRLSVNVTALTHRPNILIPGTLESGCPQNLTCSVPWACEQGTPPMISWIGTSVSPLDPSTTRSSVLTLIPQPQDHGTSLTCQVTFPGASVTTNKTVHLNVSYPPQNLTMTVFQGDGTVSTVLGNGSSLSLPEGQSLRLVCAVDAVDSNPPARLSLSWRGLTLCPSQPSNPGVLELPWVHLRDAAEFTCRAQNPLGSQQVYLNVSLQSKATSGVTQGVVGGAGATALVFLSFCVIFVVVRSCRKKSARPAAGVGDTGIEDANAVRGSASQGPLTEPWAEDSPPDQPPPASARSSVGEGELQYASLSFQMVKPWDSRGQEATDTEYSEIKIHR

Structure (SMILES)	Percent Effect [1] [%]	Percent Effect [2] [%]	Percent Effect [3] [%]	Percent Effect [4] [%]	Percent Effect (Trypanosoma cruzi) [%]	Percent Effect [5] [%]	Percent Effect [6] [%]	Percent Effect (Homo sapiens) [%]	Percent Effect [7] [%]	Percent Effect [8] [%]	Percent Effect [9] [%]
CC(C)CCn1[nH]c(CNc2ccccc2)nc1=O	-2.4	2.63	4.53	4.24	-9.06	2.37	16.2	2.77	2.13	2.6	4.81
CC(C)SCC(=O)N1CCc2c(nc(N(C)C)nc2N(C)C)C1	-5.05	13.3	-4.26	19.7	6.52	5.73	13.8	10.8	2.73	8.64	-8.15
O=C(c1cc(F)ccc1F)C1CCN(C(=O)c2ccc(=O)[nH]n2)CC1	-2.7	13	0.316	0.809	-3.43	2.32	7.52	15.8	3.81	18.8	-6.34
CN(Cc1cc2c(cc1OC(F)F)OCO2)Cc1nccn1C	-4.78	2.7	-4.36	4	1.27	-0.744	5.58	0.0596	3.23	6.17	-1.72
O=C(c1cccc(OC2CCCC2)c1)N1CCCC(n2cncn2)C1 (configuration not stated)	-4.01	5.41	12.1	4.98	5.57	-5.61	-3.06	21.5	7.39	13.6	-11.7
Cc1cnn(CCC(=O)N2CCN(c3nc(C)cs3)CC2)c1	-5.41	17.7	-10.1	9.63	5.76	-2.66	11.6	1.73	4.43	24.1	-8.6
CCn1c(C)nnc1CN(C)C1CCN(CCCOC)C1 (configuration not stated)	-1.09	18.2	-9.12	4.71	3.82	6.11	11.7	-2.93	7.62	25.9	-10.1
NC(=O)N1CCC2(CC1)CN(c1ccsc1)C(=O)CO2	-5.13	10.7	4.87	0.623	-7.68	-3.96	-2.38	11	-3.19	-1.28	-2.23
Cc1ncc(CNC(=O)N(C)C2CCN(c3ccccc3)C2=O)s1 (configuration not stated)	-4.68	5.26	1.78	-2.39	-4.51	3.45	4.51	15.1	2.45	0	-3.16
COc1cccc(CN(C)C(=O)CN2CCN(c3nccn3C)CC2)c1	-1.77	8	-12.7	7.67	3.99	14.1	20.6	1.29	10.4	21	-3.45
COc1ccc(OCc2sc(C3(O)CCCNCC3)nc2C)cc1 (configuration not stated)	-4.47	9.46	3.29	4.34	-1.58	3.48	4.52	2.06	3.23	6.49	-17.3
CN(Cc1ccccc1Br)C(=O)Cn1nc(-c2ccc(F)cc2)oc1=O	2.65	-5.26	0.817	-11.8	-6.33	10.7	10.8	10	-24.5	-28.6	-1.2
Cn1ccc(CN2CCC(CO)CC2)cc1=O	-3.9	-1.27	2.26	0.971	-4.41	2.8	1.03	26.1	-2.08	10.1	-1.56
Cc1ccc(C)c(CNC(=O)NC(C)(C(=O)O)c2ccco2)c1 (configuration not stated)	-5.53	21.1	-0.592	12.2	8.12	-5.75	5.33	5.04	5.42	16.1	-4.02
Cc1nsc(C(=O)N2CCc3ccccc3C2)n1	-7.16	13	-4.33	-9.01	4.44	-1.94	5.22	3.35	3.17	8.97	-9.64
CN(C)C(=O)N[C@@H]1CN(Cc2ccc3c(c2)OCO3)[C@@H]2CCCO[C@@H]21	-4.35	5.33	4.23	8.52	-0.386	-58.6	14.5	1.11	7.29	17.5	-5.44
O=C(NCc1cc[nH]n1)N1CCCCC(N2CCCC2)C1 (configuration not stated)	-3.54	-10.5	-9.14	11.7	6.44	2.16	1.27	7.32	7.39	23.5	3.8
CSC(C)C(=O)N1CCCN(Cc2cnn(C(C)C)c2)CC1 (configuration not stated)	1.59	21.6	-6.76	-4.41	-10.3	2	19.1	7.04	8.37	11.1	-4.54
Cc1c(Br)cccc1C(=O)NC(C)CN1CCCC1=O (configuration not stated)	-3.78	2.74	-2.6	-6.12	-2.35	0.909	7.1	10	1.07	5	-5.51
COc1ccc(CNCc2c(C)nn(C)c2N2CCOCC2)cc1	-5.07	18.2	-11.5	0.605	3.82	0.21	14.5	-34.5	8.57	21.2	-13
O=C(NCCC1CCCO1)c1ccccc1N1CCOCC1 (configuration not stated)	-4.55	2.74	-1.11	12.4	4.56	-5.99	10.7	8.12	10.4	18.5	-2.02
Cc1cnn(CCC(=O)N2CCN(c3ncccc3Cl)CC2)c1	-2.22	3.8	10.2	2	-4.21	1.94	10.3	18.8	1.04	2.53	-5.44

From ChEMBL document CHEMBL3988442, “University of Dundee, Small-Polar-MMV Screening Library” (2021)
